Results on 40 molecules are retold here after PubChem BioAssay (Tox21).

Structures are written as SMILES. Inconclusive results are not listed. Unmarked numbers belong to inactive results. Activity calls are given as the source filed them. The call rests on the fitted dose curve.
On the % scale 0 is the no-effect control and ±100 the full control effect.

In this experiment the target is Beta-2 adrenergic receptor (Homo sapiens) (UniProt P07550). The experiment in a line: Adrenergic beta2 receptor (ADRB2) small molecule agonists, cell-based qHTS assay (AID 1963593). The following applies: CHO-ADRB2 cells, cAMP HTRF, 30 min; series mostly up to 92.4 µM; activation: at the top concentration. The source says: National Center for Advancing Translational Sciences [NCATS]
Sequence of Beta-2 adrenergic receptor (Homo sapiens) (P07550 whole entry, looked up): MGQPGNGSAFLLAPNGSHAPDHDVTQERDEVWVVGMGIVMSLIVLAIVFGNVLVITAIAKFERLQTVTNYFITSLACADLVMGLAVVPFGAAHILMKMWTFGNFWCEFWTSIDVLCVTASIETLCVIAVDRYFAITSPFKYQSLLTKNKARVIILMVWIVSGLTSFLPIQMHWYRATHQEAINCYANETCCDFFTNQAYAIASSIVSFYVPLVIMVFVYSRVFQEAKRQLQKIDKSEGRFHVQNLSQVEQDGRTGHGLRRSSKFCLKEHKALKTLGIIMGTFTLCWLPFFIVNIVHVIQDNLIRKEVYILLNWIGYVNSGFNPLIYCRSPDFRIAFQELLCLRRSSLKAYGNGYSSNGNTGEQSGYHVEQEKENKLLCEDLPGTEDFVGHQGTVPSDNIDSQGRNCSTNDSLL
Division of Preclinical Innovation [DPI]
U.S. Environmental Protection Agency [EPA]
National Institutes of Environmental Health Sciences [NIEHS]
National Toxicology Program [NTP]
U.S. Food and Drug Administration [FDA]
Beta adrenergic receptors (Beta-ARs) belong to the G-protein coupled receptor (GPCR) superfamily, includes three subtypes - beta1, beta2, and beta3. Beta1-AR is the predominant receptor subtype expressed in the heart, and beta2-AR is expressed in the kidney, lung, blood vessel and in the heart, and beta3 is found in the adipocytes. Beta1 and 2 ARs couple to Gs protein and elevate cyclic adenosine mono phosphate (cAMP), which activates protein kinase A and leads to the downstream signaling responsible for the physiological actions. Beta-AR agonists or antagonists are the most prescribed therapeutic agents for heart failure and asthma, and these were one of the first target receptors for the rational drug design. Tox21 10K compound library was screened using the cAMP-Gs dynamic assay (Cisbio Bioassays, Shelton, CT) to identify agonists/antagonists of the Gs-coupled human adrenergic, beta2 receptor (ADRB2) in the CHO-ADRB2 cell line (Codex BioSolutions, Inc. Gaithersburg, MD), which stably over-expresses ADRB2. The principle of cAMP-Gs dynamic assay is based on HTRF technology, which facilitates the fluorescence resonance energy transfer (FRET) between donor Europium cryptate and acceptor d2-labeled cAMP. The cAMP generated within cells competes with the red acceptor, d2-labled cAMP, for binding to the monoclonal anti-cAMP-cryptate (Europium donor). An increase in intracellular cAMP leads to the disruption of FRET signal, and the signal is inversely proportional to the cAMP concentration. Isoproterenol HCl (Sigma-Aldrich, St. Louis, MO) was used as a positive control in the screening.
Tox21 Assay Protocol Summary:
CHO-ADRB2 cells were dispensed at 1,000/well in 4uL assay medium into white/solid 1536-well plates (Greiner Bio-One North America Inc., Monroe, NC) using a Multidrop Combi dispenser (ThermoFisher Scientific, Waltham, MA). The assay plates were incubated at 37C and 5% CO2 for an overnight (18-20hr). Then positive control and test compounds dissolved in DMSO were transferred to the assay plates at 23nL using a Pintool station (Wako, San Diego, CA). Following the compound and positive control transfer, 1uL stimulation mix containing 100uM IBMX and 25uM Ro-20-1724 was added to each well of the assay plates using BioRAPTR Flying Reagent Dispenser (FRD, Beckman Coulter, Brea, CA). The assay plates were incubated at room temperature for 0.5hr. Then 2.5ul each d2-labled cAMP and anti-cAMP-cryptate solutions were added separately to each well of the assay plates using an FRD and the assay plates were incubated at room temperature for 1hr.
Consider `C[C@H]1C[C@@H]2[C@H]([C@@H](O)C[C@@]3(C)[C@H]2CC[C@]3(O)C(=O)CO)[C@@]2(C)C=CC(=O)C=C12`, for which the “activation” value is -35.5%.

For the molecule `Cc1cccc(C)c1`, the Potency result was “inactive”.

Take `CC(=O)OC/C=C(\C)CCC=C(C)C`: the “activation” value is 21.6%.

Regarding `CC(=O)OC/C=C(C)/C=C/C=C(C)/C=C/C1=C(C)CCCC1(C)C`, the Potency result is “inactive”.

Turning to `CN(C)C(=O)Nc1ccc(Cl)c(Cl)c1`, the Potency entry was “inactive”.

As for `CCCCCCC(=O)O`, the “activation” value was 12.7%.

With `S=c1nc[nH]c2nc[nH]c12`, the “activation” value was 11% [at 42.5 µM].

As for `O=C1C(N(CO)C(=O)NCO)N(CO)C(=O)N1CO` (stereo not given), the “activation” value was 3.07% [at 42.5 µM].

As to `COc1ccc([N+](=O)[O-])cc1N`, the Potency result was “inactive”.

For the molecule `C[C@H]1C[C@H]2[C@@H]3CCC4=CC(=O)C=C[C@]4(C)[C@@]3(F)[C@@H](O)C[C@]2(C)[C@@]1(O)C(=O)CO`, the “activation” value is -15.6% [at 42.5 µM].

For `Nc1ccc(S(N)(=O)=O)cc1`, the “activation” value is -36.9%.

As for `CC1(C)S[C@@H]2[C@H](NC(=O)[C@H](N)c3ccccc3)C(=O)N2[C@H]1C(=O)O`, the Potency entry is “inactive”.

Take `CCCCCCCCO`: the Potency result was “inactive”.

For `OCCOCCOCCO`, the “activation” value is -26.2%.

As to `CCCCCCCCCCCCc1ccccc1`, the “activation” value was 2.12%.

Turning to `CCCCCCCCCCCCOC(=O)c1cc(O)c(O)c(O)c1`, the “activation” value was -41.2%.

In the case of `C1COCCN1`, the Potency result was “inactive”.

For the molecule `OCc1cccc(Oc2ccccc2)c1`, the “activation” value was 9.49%.

For `CCCCC/C(C=O)=C\c1ccccc1`, the Potency result is “inactive”.

As to `C/C=C1/CC2C=CC1C2` (stereo not given), the “activation” value is -5.2%.

`CCCCCCCCCCCC[N+](C)(C)C`: the “activation” value was 8.94%.

On to `CC(C)C(=O)Nc1ccc([N+](=O)[O-])c(C(F)(F)F)c1`, for which the “activation” value was 2.6% [at 42.5 µM].

As for `N[C@@H](Cc1cc(I)c(Oc2cc(I)c(O)c(I)c2)c(I)c1)C(=O)O`, the “activation” value was 7.42% [at 42.5 µM].

Regarding `OC[C@@H](O)[C@@H](O)[C@H](O)[C@@H](O)CO`, the Potency entry was “inactive”.

With `CCCC[P+](CCCC)(CCCC)CCCC`, the Potency result was “inactive”.

For `COc1c(Cl)c(Cl)c(Cl)c(Cl)c1Cl`, the “activation” value was 0.298%.

Take `CC(O)(P(=O)(O)O)P(=O)(O)O`: the “activation” value is 11% [at 42.5 µM].

As for `CC(C)Cc1ccc(C(C)C(=O)O)cc1` (stereo not given), the “activation” value was 2.41% [at 42.5 µM].

Regarding `NC(N)=O`, the “activation” value is -9.64%.

On to `OCC(O)CS` (stereo not given), for which the “activation” value is -2.75%.

As to `OC[C@H]1O[C@H](O[C@]2(CCl)O[C@H](CCl)[C@@H](O)[C@@H]2O)[C@H](O)[C@@H](O)[C@H]1Cl`, the Potency entry is “inactive”.

On to `CCc1nc(N)nc(N)c1-c1ccc(Cl)cc1`, for which the “activation” value was -12.5% [at 42.5 µM].

Consider `Nc1ccc(C(=O)O)cc1`, for which the Potency entry is “inactive”.

Consider `FC(F)(F)c1ccc(Cl)c(Cl)c1`, for which the “activation” value is 0.213%.

In the case of `CCCCNS(=O)(=O)c1ccccc1`, the Potency entry is “inactive”.

On to `CCCOC(=O)c1cc(O)c(O)c(O)c1`, for which the Potency entry is “inactive”.

For the molecule `NC(=O)c1cnccn1`, the “activation” value is 4.08% [at 42.5 µM].

In the case of `C=CC(=O)OCCCCCCCC(C)C`, the Potency entry was “inactive”.

As for `O=c1[nH]cnc2c1ncn2[C@H]1CC[C@@H](CO)O1`, the Potency entry was “inactive”.

`CCCCCCCC(=O)OC`: the “activation” value was 15.2%.
